Active and inactive are the calls of the source. Rule for the calls: active = hit-call score of the fitted dose curve at least 0.9, where 1 is the maximum; inactive = score below 0.9.
What was measured:
[1] = read-out: Matrix Metallopeptidase 1 (MMP1), MMP1 (gene 4312); assay: BSK_hDFCGF_MMP1: BioMAP Diversity Plus: hDFCGF Assay for Matrix Metallopeptidase 1 (MMP1) Biomarker Activity (AID 2283064); conditions: primary human foreskin fibroblasts; actives raise or lower the signal
In short: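 Human foreskin fibroblasts exposed to chemical for 24 h; MMP1 detected by ELISA, with DMSO as baseline for bidirectional fitting.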

[2] = read-out: Vascular cell adhesion molecule 1 (VCAM1), VCAM1 (gene 7412); assay: BSK_hDFCGF_VCAM1: BioMAP Diversity Plus: hDFCGF Assay for Vascular cell adhesion molecule 1 (VCAM1) Biomarker Activity (AID 2283065); conditions: primary human foreskin fibroblasts; actives raise or lower the signal;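 for AC50: VCAM-1 protein level quantified by ELISA after 24 h chemical exposure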
In short: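 Measured after 24 h chemical treatment of primary human skin fibroblasts, VCAM-1 was detected by ELISA and concentration-response analysed in both directions versus DMSO vehicle.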

[3] = read-out: Plasminogen activator inhibitor-1 (PAI1), SERPINE1 (gene 5054); assay: BSK_hDFCGF_PAI1: BioMAP Diversity Plus: hDFCGF Assay for Plasminogen activator inhibitor-1 (PAI1) Biomarker Activity (AID 2283066); conditions: primary human foreskin fibroblasts; actives raise or lower the signal
In short: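 Human skin fibroblast cultures receive chemical for 24 h before PAI-1 is measured by ELISA; signal changes are fitted bidirectionally against DMSO-treated wells.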

[4] = read-out: Intercellular Adhesion Molecule 1 (ICAM1), ICAM1 (gene 3383); assay: BSK_KF3CT_ICAM1: BioMAP Diversity Plus: KF3CT Assay for Intercellular Adhesion Molecule 1 (ICAM1) Biomarker Activity (AID 2283067); conditions: primary human keratinocytes with fibroblasts; actives raise or lower the signal
In short: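 Bidirectional curve fitting against a DMSO baseline was applied to ICAM-1 ELISA signal from primary human skin co-cultures harvested 24 h after treatment, with SRB staining of parallel wells for overt cytotoxicity.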

[5] = read-out: Interferon-gamma inducible Protein 10 (IP10), CXCL10 (gene 3627); assay: BSK_KF3CT_IP10: BioMAP Diversity Plus: KF3CT Assay for Interferon-gamma inducible Protein 10 (IP10) Biomarker Activity (AID 2283068); conditions: primary human keratinocytes with fibroblasts; actives raise or lower the signal
In short: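 Signal is secreted/surface IP-10 by ELISA in a human primary skin co-culture of keratinocytes and foreskin fibroblasts, taken 24 h post-dosing; DMSO served as negative control.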

[6] = BSK_KF3CT_SRB: Viability Assessment in the BioMAP Diversity Plus: KF3CT Assay (AID 2283069); conditions: primary human keratinocytes with fibroblasts;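 note: read 24 h after compound addition; fitted for both signal gain and loss against DMSO baseline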
In short: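 Overt cytotoxicity is assessed as total protein by sulforhodamine B staining in parallel human skin co-cultures at 24 h after dosing. DMSO serves as negative control and baseline.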

[7] = read-out: Interleukin-1 alpha (IL1a), IL1A (gene 3552); assay: BSK_KF3CT_IL1a: BioMAP Diversity Plus: KF3CT Assay for Interleukin-1 alpha (IL1a) Biomarker Activity (AID 2283070); conditions: primary human keratinocytes with fibroblasts; actives raise or lower the signal
In short: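 Readout is IL-1a level by ELISA, compared bidirectionally with DMSO as baseline. Cells: human keratinocytes co-cultured with foreskin fibroblasts, harvested 24 h post-dose.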

[8] = read-out: TIMP metallopeptidase inhibitor 2 (TIMP2), TIMP2 (gene 7077); assay: BSK_KF3CT_TIMP2: BioMAP Diversity Plus: KF3CT Assay for TIMP metallopeptidase inhibitor 2 (TIMP2) Biomarker Activity (AID 2283071); conditions: primary human keratinocytes with fibroblasts; actives raise or lower the signal
In short: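 Measurements come from ELISA detection of TIMP-2 at 24 hours in a dosed human keratinocyte and foreskin fibroblast co-culture. DMSO serves as negative control and baseline.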

[9] = read-out: Transforming growth factor beta 1 (TGFb1), TGFB1 (gene 7040); assay: BSK_KF3CT_TGFb1: BioMAP Diversity Plus: KF3CT Assay for Transforming growth factor beta 1 (TGFb1) Biomarker Activity (AID 2283072); conditions: primary human keratinocytes with fibroblasts; actives raise or lower the signal
In short: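 TGF-b1 ELISA on a 24 h dosed co-culture of human keratinocytes and foreskin fibroblasts; cytotoxicity tracked in parallel cultures by SRB staining.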

[10] = read-out: C-C motif chemokine 2 (Homo sapiens) (UniProt P13500); assay: BSK_KF3CT_MCP1: BioMAP Diversity Plus: KF3CT Assay for Monocyte Chemoattractant Protein 1 (MCP1/CCL2) Biomarker Activity (AID 2283073); conditions: primary human keratinocytes with fibroblasts; actives raise or lower the signal
In short: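 Biomarker MCP-1 is measured by ELISA in primary human keratinocytes co-cultured with foreskin fibroblasts, 24 h after chemical treatment; DMSO serves as the negative control and activity baseline.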

Measured: AC50

CCCCCCCCn1sccc1=O
active: [1] 1.43 µM | [2] 1.09 µM | [3] 1.4 µM | [4] 9.79 µM | [5] 8.03 µM | [6] 6.74 µM | [7] 9.05 µM | [8] 11.2 µM | [9] 9.71 µM | [10] 10.6 µM

c1ccc(N=Nc2ccccc2)cc1
not listed: [10]
inactive: all other assays above

CCOc1cccc(C2(N3CCN(c4ccccc4)CC3)CCC(C)CC2)c1 (configuration not stated)
inactive: all assays above

CC(O)CCO (configuration not stated)
not listed: [10]
inactive: all other assays above

CC(C)(C)OOC(C)(C)CCC(C)(C)OOC(C)(C)C
inactive: all assays above

CN(C)[C@@H]1C(=O)C(C(N)=O)=C(O)[C@@]2(O)C(=O)C3=C(O)c4c(O)cccc4[C@@](C)(O)[C@H]3C[C@@H]12
inactive: all assays above

Oc1ccccc1Cl
not listed: [10]
inactive: all other assays above

Clc1ccc(C(c2ccc(Cl)cc2)C(Cl)(Cl)Cl)cc1
active: [1] 14.8 µM | [2] 9.94 µM | [3] 8.38 µM | [4] 27.7 µM | [5] 16.3 µM | [6] 18.7 µM | [7] 25.1 µM | [8] 11.7 µM | [9] 14.8 µM | [10] 12.7 µM

ClCCOCCCl
not listed: [10]
inactive: all other assays above

c1ccc2c(c1)-c1cccc3cccc-2c13
not listed: [10]
inactive: all other assays above

N#CC(Br)(Br)C(N)=O
not listed: [10]
inactive: all other assays above

OCCOCCO
inactive: all assays above

CO[C@@H]1[C@H](OC(=O)NC(=O)CCl)CC[C@]2(CO2)[C@H]1[C@@]1(C)O[C@@H]1CC=C(C)C
active: [1] 11.6 µM | [2] 4.58 µM | [5] 8.27 µM | [7] 7.91 µM
inactive: all other assays above

Nc1ccc([N+](=O)[O-])cc1
not listed: [9]
inactive: all other assays above

CCOC(=O)[C@]1(c2ccccc2)Oc2ccccc2[C@@H]1N
active: [2] 36.6 µM | [3] 33.6 µM
inactive: all other assays above

O=C1CCCO1
not listed: [9]
inactive: all other assays above

Nc1ccc(Oc2ccc(N)cc2)cc1
not listed: [9]
inactive: all other assays above

ClC1=C(Cl)[C@]2(Cl)[C@H]3[C@H]([C@@H]4C=C[C@H]3C4)[C@@]1(Cl)C2(Cl)Cl
active: [1] 29.9 µM | [2] 10.1 µM | [3] 10.7 µM | [4] 15.5 µM | [5] 14.5 µM | [6] 30.6 µM | [8] 20 µM | [9] 22.4 µM | [10] 22.3 µM

O=C(Nc1ccccc1)c1ccccc1I
inactive: all assays above

CS(=O)(=O)NC(=O)c1cc(Oc2ccc(C(F)(F)F)cc2Cl)ccc1[N+](=O)[O-]
inactive: all assays above

O=P(OCCCl)(OCCCl)OCCCl
not listed: [9]
inactive: all other assays above

[As]#[In]
inactive: all assays above

Cc1ccc(N=C=O)cc1N=C=O
inactive: all assays above

CC(C)N(Cc1ccccc1)C(=O)C(C)(C)C
not listed: [9]
inactive: all other assays above

Cn1cc(-c2ccccc2)c(=O)c(-c2cccc(C(F)(F)F)c2)c1
inactive: all assays above

COP(=S)(OC)SCN1C(=O)c2ccccc2C1=O
not listed: [9]
inactive: all other assays above

CC(C)COC(=O)c1ccccc1C(=O)OCC(C)C
active: [2] 20 µM
inactive: all other assays above

Clc1ccc(C(c2ccc(Cl)cc2)C(Cl)Cl)cc1
active: [1] 10.8 µM | [2] 9.19 µM | [3] 7.29 µM | [4] 15.5 µM | [5] 13.9 µM | [6] 12.8 µM | [7] 13.8 µM | [8] 11.2 µM | [10] 10.4 µM

Nc1ccc(N=Nc2ccccc2)cc1
active: [2] 20 µM
not listed: [9]
inactive: all other assays above

COC(=O)c1ccccc1N
not listed: [9]
inactive: all other assays above

COC(=O)Nc1nc2ccccc2[nH]1
not listed: [9]
inactive: all other assays above

C=CCc1ccc2c(c1)OCO2
not listed: [9]
inactive: all other assays above

O=C(O)C1C2CCC(O2)C1C(=O)O (configuration not stated)
active: [2] 18.6 µM | [3] 6.83 µM
inactive: all other assays above

Clc1ccccc1Cl
not listed: [7] | [10]
inactive: all other assays above

O=C(N[C@H](c1ccccc1)[C@@H]1CN2CCC1CC2)c1c(Cl)ccc(C(F)(F)F)c1Cl
inactive: [1] | [2] | [3]
active: [4] 49.6 µM | [5] 49 µM | [6] 44.6 µM | [7] 47.9 µM | [9] 48.7 µM

CCC12COCN1COC2
not listed: [9]
inactive: all other assays above

Cc1ccc(N)cc1
not listed: [9]
inactive: all other assays above

Cc1ccc(N)c(N)c1
not listed: [5] | [10]
inactive: all other assays above

CCCCCCCCOC(=O)c1ccc(C(=O)OCCCCCCCC)c(C(=O)OCCCCCCCC)c1
not listed: [9]
inactive: all other assays above

[Cl-].[Cl-].[Hg+2]
active: [1] 11.8 µM | [2] 7.96 µM | [3] 12.2 µM | [4] 20.8 µM | [5] 12.8 µM | [6] 13.2 µM | [7] 30.4 µM | [8] 29.2 µM | [10] 20 µM

— PubChem BioAssay (EPA / NIEHS)
